The record followed here is PubChem BioAssay.

Unmarked numbers belong to inactive results. For part of these data: Measured potencies and affinities stand elsewhere. The source made the active and inactive calls. Unless noted, no rule for the calls is given here.

The nature of experiment [1]: human hepatoma cell viability loss – ATP luminescence, cytotoxicity control for P. falciparum antimalarial project, primary screen (AID 2303;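 active = inhibition above 50%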;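 also: 0% = DMSO wells and 100% = digitonin-killed cells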). Conditions: HepG2 viability, 24-48 h, at 10 µM, active compounds read high.
The target of experiment [2] is L-lactate dehydrogenase (Plasmodium falciparum (isolate CDC / Honduras)) (UniProt Q27743). Briefly: PfLDH activity inhibition – cell lysate, 3D7 strain, counter-screen for P. falciparum growth inhibition project (AID 2304).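 Also: 0% = vehicle and 100% = reference inhibitor.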 Conditions: P. falciparum 3D7 crude extract, LDH APAD/NBT absorbance; at 2 µM; active compounds read high. (In general: A counterscreen serves to expose hits that act by an unwanted route or on another target.)
Chain of L-lactate dehydrogenase (Plasmodium falciparum (isolate CDC / Honduras)) (Q27743 whole entry, looked up): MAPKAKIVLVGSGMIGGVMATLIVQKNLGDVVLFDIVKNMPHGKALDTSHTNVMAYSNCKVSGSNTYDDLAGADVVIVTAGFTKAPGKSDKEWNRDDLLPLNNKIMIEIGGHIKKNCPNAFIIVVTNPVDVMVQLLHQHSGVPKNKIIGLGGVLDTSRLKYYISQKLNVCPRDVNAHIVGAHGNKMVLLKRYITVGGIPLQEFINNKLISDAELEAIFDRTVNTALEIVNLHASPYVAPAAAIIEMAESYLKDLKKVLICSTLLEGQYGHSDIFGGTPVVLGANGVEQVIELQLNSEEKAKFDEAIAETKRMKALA

Experiment [3] is described as follows: inhibition of 3D7 malaria parasite growth – strain 3D7 (AID 2306).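 Also: 0% = DMSO wells and 100% = chloroquine plus artemisinin control wells.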 Conditions: P. falciparum 3D7 erythrocytic growth, LDH absorbance, 72 h; at 2 µM; active compounds read high.
Experiment [4] deals with Calcium-dependent protein kinase 1 (Plasmodium falciparum (isolate 3D7)) (UniProt P62344). Briefly: PfCDPK1 kinase inhibitors, biochemical, TCAMS library (AID 1159585; cut-off not given, nearly all actives have IC50 up to about 0.98 µM;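 also: inhibitors leave more ATP so luminescence rises with inhibition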). Conditions: recombinant PfCDPK1, Kinase-Glo ATP depletion luminescence. (In general: In Kinase-Glo more light means more ATP remaining.)
Chain of Calcium-dependent protein kinase 1 (Plasmodium falciparum (isolate 3D7)) (P62344 whole entry, looked up): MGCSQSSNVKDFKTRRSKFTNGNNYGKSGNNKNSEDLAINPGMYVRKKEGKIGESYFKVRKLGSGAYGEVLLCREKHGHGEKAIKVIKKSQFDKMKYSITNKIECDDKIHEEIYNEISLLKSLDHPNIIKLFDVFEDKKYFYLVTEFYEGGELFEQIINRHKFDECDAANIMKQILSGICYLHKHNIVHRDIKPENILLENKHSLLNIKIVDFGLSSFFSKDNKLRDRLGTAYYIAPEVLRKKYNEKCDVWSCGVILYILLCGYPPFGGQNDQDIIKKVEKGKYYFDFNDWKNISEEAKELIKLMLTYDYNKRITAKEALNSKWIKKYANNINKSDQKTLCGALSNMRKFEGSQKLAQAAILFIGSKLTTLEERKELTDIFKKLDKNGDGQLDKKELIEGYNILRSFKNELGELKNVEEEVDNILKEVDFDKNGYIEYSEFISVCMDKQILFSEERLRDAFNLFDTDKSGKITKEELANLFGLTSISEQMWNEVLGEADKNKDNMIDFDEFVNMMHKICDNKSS
Experiment [5] addresses Plasmodium falciparum protein kinase 6 (PK6, PF3D7_1337100) (UniProt Q8IDW1). The experiment in a line: PfPK6 kinase inhibitors, biochemical, TCAMS library (AID 1159586). Conditions: recombinant PfPK6, Kinase-Glo ATP depletion luminescence.
Experiment [6] addresses Protein kinase 7 (PK7), Plasmodium falciparum 3D7 (PF3D7_0213400) (UniProt Q7YTF7). Briefly: inhibition of Plasmodium PK7 catalytic activity – biochemical, TCAMS antimalarial set, Kinase-Glo luminescence (AID 1159587). Conditions: recombinant PfPK7, Kinase-Glo ATP depletion luminescence.
Experiment [7] concerns the target Calcium-dependent protein kinase 4 (Plasmodium falciparum (isolate 3D7)) (UniProt Q8IBS5). The experiment in a line: PfCDPK4 kinase inhibitors, biochemical, TCAMS library (AID 1159588; cut-off not given, nearly all actives have IC50 up to about 0.91 µM). Conditions: recombinant PfCDPK4, Kinase-Glo ATP depletion luminescence.
Experiment [8] can be described thus: antimalarial activity against Dd2 strain (AID 2302;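 active = growth inhibition above 50% at the single 2 µM test dose, taken to imply half-maximal potency below 2 µM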;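 also: 0% = DMSO untreated growth and 100% = chloroquine plus artemisinin killed control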). Conditions: P. falciparum Dd2 in RBCs, LDH growth readout, 72 h; at 2 µM; active compounds read high.

Chain of Protein kinase 7 (PK7), Plasmodium falciparum 3D7 (PF3D7_0213400) (Q7YTF7 1-343): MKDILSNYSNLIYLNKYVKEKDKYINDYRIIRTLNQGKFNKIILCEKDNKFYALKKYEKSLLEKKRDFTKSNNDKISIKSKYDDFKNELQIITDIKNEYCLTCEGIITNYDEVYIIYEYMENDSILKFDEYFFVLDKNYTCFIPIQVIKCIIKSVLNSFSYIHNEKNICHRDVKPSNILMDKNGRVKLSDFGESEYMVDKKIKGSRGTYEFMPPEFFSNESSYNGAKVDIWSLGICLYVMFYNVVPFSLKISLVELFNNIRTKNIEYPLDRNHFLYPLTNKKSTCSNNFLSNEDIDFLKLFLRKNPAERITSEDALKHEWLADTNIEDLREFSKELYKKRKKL
Chain of Calcium-dependent protein kinase 4 (Plasmodium falciparum (isolate 3D7)) (Q8IBS5 whole entry, looked up): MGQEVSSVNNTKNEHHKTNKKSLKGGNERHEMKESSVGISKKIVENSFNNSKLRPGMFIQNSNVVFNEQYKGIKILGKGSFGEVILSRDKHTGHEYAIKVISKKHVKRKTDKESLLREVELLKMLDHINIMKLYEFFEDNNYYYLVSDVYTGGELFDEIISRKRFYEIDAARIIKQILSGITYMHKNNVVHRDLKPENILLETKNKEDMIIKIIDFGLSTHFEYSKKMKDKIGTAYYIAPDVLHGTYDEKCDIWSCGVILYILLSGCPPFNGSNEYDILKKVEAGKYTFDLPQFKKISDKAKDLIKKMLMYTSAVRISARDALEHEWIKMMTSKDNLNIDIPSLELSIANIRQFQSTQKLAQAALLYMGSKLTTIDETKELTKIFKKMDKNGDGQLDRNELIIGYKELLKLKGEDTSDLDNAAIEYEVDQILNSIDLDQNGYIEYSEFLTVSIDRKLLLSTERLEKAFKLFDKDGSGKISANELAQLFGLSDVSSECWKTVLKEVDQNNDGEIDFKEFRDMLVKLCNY
Chain of Plasmodium falciparum protein kinase 6 (PK6, PF3D7_1337100) (Q8IDW1 1-305): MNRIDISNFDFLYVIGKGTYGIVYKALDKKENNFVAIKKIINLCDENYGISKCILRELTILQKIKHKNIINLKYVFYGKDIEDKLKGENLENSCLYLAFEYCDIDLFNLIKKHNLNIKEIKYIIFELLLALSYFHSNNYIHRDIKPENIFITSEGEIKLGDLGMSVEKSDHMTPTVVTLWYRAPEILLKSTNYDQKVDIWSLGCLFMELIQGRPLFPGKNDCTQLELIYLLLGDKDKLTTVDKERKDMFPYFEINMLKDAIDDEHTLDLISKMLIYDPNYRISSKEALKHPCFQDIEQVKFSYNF

For orientation: inhibition means the relative decrease from the control value, in per cent. Turning to `Nc1[nH]c2ccccc2c(=O)c1-c1nc2ccccc2s1`, the inhibition in experiment [1] was 16%; in experiment [2], -6%. In addition, in experiment [3], the growth inhibition is 97% (active). For the same compound, the result in experiment [4], in experiment [5], in experiment [6] and in experiment [7] was inactive.

Consider `COc1ccc(N=C(N)Nc2ccccc2)nc1Cc1ccccc1`, for which the inhibition is 17% in experiment [1] and -6% in experiment [2]. Also, the growth inhibition in experiment [3] was 81% (active). The outcome in experiment [4], in experiment [5], in experiment [6] and in experiment [7] was inactive.

Turning to `COc1ccc(NC(=O)c2ccc(-c3cccc(OCc4ccccc4)c3)cc2)cc1N1CCN(C)CC1`, the inhibition in experiment [1] is 29%; in experiment [2], -1%. In experiment [3], the growth inhibition was 85% (active). The result in experiment [4], in experiment [5], in experiment [6] and in experiment [7] was inactive.

`O=C(Nc1ccc(OC2CCN(CC3CC3)CC2)c(Cl)c1)c1ccc2ncccc2c1`: the inhibition was 19% in experiment [1] and -2% in experiment [2]. For the same compound, the growth inhibition in experiment [3] was 84% (active). Besides, the result in experiment [4], in experiment [5], in experiment [6] and in experiment [7] was inactive.

As for `Cc1ccccc1Cn1ccc2c3c(N)nc(N)nc3ccc21`, the inhibition in experiment [2] was -4%. For the same compound, in experiment [3], the growth inhibition was 100% (active). The result in experiment [4], in experiment [5], in experiment [6] and in experiment [7] was inactive.

In the case of `Cc1[nH]nc2ccc(-c3cc(OC[C@@H](N)Cc4ccccc4)cnc3-c3cc4ccccc4s3)cc12`, the growth inhibition was 68% (active) in experiment [8] and 99% (active) in experiment [3]. In addition, the inhibition in experiment [1] is 41%; in experiment [2], -3%. Moreover, the outcome in experiment [4], in experiment [5] and in experiment [6] was inactive.

As for `Cc1ccc(Cn2ccc3c4c(N)nc(N)nc4ccc32)cc1`, the inhibition in experiment [2] was -6%. Besides, in experiment [3], the growth inhibition is 99% (active). Moreover, the outcome in experiment [4], in experiment [5], in experiment [6] and in experiment [7] was inactive.

With `COc1ccc(C2CC(c3cccs3)=NN2C(=O)COc2cccc(C(C)=O)c2)cc1OC` (stereo not given), the inhibition in experiment [1] was 10%; in experiment [2], -2%. The growth inhibition in experiment [3] was 99% (active). Further, the result in experiment [4], in experiment [5], in experiment [6] and in experiment [7] was inactive.

As to `Nc1nc2ccc(CNc3ccc(C(=O)N[C@@H](CCC(=O)O)C(=O)O)cc3)cc2c(=O)[nH]1`, the values for the inhibition in experiment [1] and in experiment [2] were 2% and 3%, respectively. Besides, in experiment [3], the growth inhibition was 96% (active). The outcome in experiment [4], in experiment [5], in experiment [6] and in experiment [7] was inactive.

Consider `Fc1ccccc1C=NNc1ccnc2cc(Cl)ccc12`, for which the inhibition in experiment [2] is -2%. In addition, the outcome in experiment [4], in experiment [5], in experiment [6] and in experiment [7] was inactive.

With `CN(C)CC(O)COc1ccc(Nc2ncc([N+](=O)[O-])c(Nc3ccccc3O)n2)cc1` (stereo not given), the results for the growth inhibition in experiment [8] and in experiment [3] were 20% and 100% (active), respectively. Moreover, the inhibition in experiment [1] was 47%; in experiment [2], -4%. The result in experiment [4], in experiment [6] and in experiment [7] was inactive.

Consider `COc1c(CN2CCOCC2)cccc1-c1cc2c(-c3ccc(C(=O)O)c(C(C)C)c3)ccnc2[nH]1`, for which the growth inhibition was 90% (active) in experiment [8] and 98% (active) in experiment [3]. For the same compound, the inhibition in experiment [1] was 44%; in experiment [2], -3%. In addition, the outcome in experiment [4], in experiment [6] and in experiment [7] was inactive.

Turning to `N#Cc1cnc(Nc2ccc(Oc3ccccc3)cc2)nc1Nc1cccc(S(N)(=O)=O)c1`, the values for the growth inhibition in experiment [8] and in experiment [3] were 86% (active) and 96% (active), respectively. The values for the inhibition in experiment [1] and in experiment [2] were 74% (active) and 3%, respectively. The outcome in experiment [4], in experiment [6] and in experiment [7] was inactive.

Regarding `CC(=O)Nc1nc(C)c(-c2csc(Nc3ccc(Cl)cc3)n2)s1`, the growth inhibition in experiment [8] was 93% (active); in experiment [3], 96% (active). In addition, the inhibition in experiment [1] is 14%; in experiment [2], 0%. In addition, the result in experiment [4], in experiment [6] and in experiment [7] was inactive.

Consider `N#CCc1ccc(Nc2nccc(Nc3ccc(Oc4ccccc4)cc3)n2)cc1`, for which the growth inhibition is 47% in experiment [8] and 98% (active) in experiment [3]. For the same compound, the figures for the inhibition in experiment [1] and in experiment [2] were -1% and 6%, respectively. In addition, the result in experiment [5], in experiment [6] and in experiment [7] was inactive.

For the compound `CCNC(=O)Nc1ccc(N(C)c2ccnc(Nc3ccc(CS(C)(=O)=O)cc3)n2)cc1`, the results for the growth inhibition in experiment [8] and in experiment [3] were 99% (active) and 101% (active), respectively. Besides, the inhibition was -5% in experiment [1] and 2% in experiment [2]. For the same compound, the outcome in experiment [4], in experiment [6] and in experiment [7] was inactive.

In the case of `Nc1ncc(-c2cn[nH]c2)cc1-c1nc2ccc(F)cc2[nH]1`, the figures for the growth inhibition in experiment [8] and in experiment [3] were 53% (active) and 101% (active), respectively. In addition, the inhibition in experiment [1] is 38%; in experiment [2], -3%. Moreover, the outcome in experiment [5], in experiment [6] and in experiment [7] was inactive.

With `Cc1ccc(Nc2nc3cc(Nc4ccnc(Nc5cccc(CS(C)(=O)=O)c5)n4)ccc3o2)cc1`, the growth inhibition in experiment [8] was 81% (active); in experiment [3] it was 101% (active). Moreover, the inhibition was 55% (active) in experiment [1] and 4% in experiment [2]. In addition, the result in experiment [4], in experiment [6] and in experiment [7] was inactive.

On to `Cn1cnc2c(Nc3ccncc3)nc(-c3ccc4c(c3)OCO4)nc21`, for which the figures for the growth inhibition in experiment [8] and in experiment [3] were 2% and 96% (active), respectively. Further, the values for the inhibition in experiment [1] and in experiment [2] were 19% and -1%, respectively. Further, the outcome in experiment [4], in experiment [6] and in experiment [7] was inactive.

On to `CC(C)(CNC(=O)C1CCN(CCOc2ccc(Cl)cc2)CC1)c1nc(-c2ccc(Cl)c(O)c2)c(-c2ccncc2)[nH]1`, for which the results for the growth inhibition in experiment [8] and in experiment [3] were 5% and 102% (active), respectively. In addition, the figures for the inhibition in experiment [1] and in experiment [2] were 40% and 7%, respectively. In addition, the result in experiment [5], in experiment [6] and in experiment [7] was inactive.

For the compound `CCNC(=O)Nc1ccc(-c2cnc(N)c(-c3nc4ccc(OC)cc4[nH]3)c2)cc1`, the growth inhibition in experiment [8] was 43%; in experiment [3], 100% (active). Moreover, the values for the inhibition in experiment [1] and in experiment [2] were 51% (active) and 1%, respectively. In addition, the outcome in experiment [5], in experiment [6] and in experiment [7] was inactive.

On to `CC(C)(CNC(=O)[C@H]1CCCN1)c1nc(-c2ccc(Cl)c(O)c2)c(-c2ccncc2)[nH]1`, for which the values for the growth inhibition in experiment [8] and in experiment [3] were 95% (active) and 86% (active), respectively. Moreover, the inhibition in experiment [1] is -11%; in experiment [2] it was -1%. Besides, the outcome in experiment [5], in experiment [6] and in experiment [7] was inactive.
